Test results published in the supplement of paper PMC13380429.
Structures can show the parent of a compound that is named as a salt. Values without a mark were called inactive.

Test system: Vero E6 infected with SARS-CoV-2
Experiment: inhibition of SARS-CoV-2 cytopathic effect; higher = more antiviral protection, active = above 15
Conditions: 48 h

Row | Compound | inhibition of SARS-CoV-2 cytopathic effect (1 nM) [%] | inhibition of SARS-CoV-2 cytopathic effect (8.33 nM) [%] | inhibition of SARS-CoV-2 cytopathic effect (100 nM) [%] | inhibition of SARS-CoV-2 cytopathic effect (833.33 nM) [%] | inhibition of SARS-CoV-2 cytopathic effect (10000 nM)
1 | C[C@@]12C[C@@]3(O)O[C@@H](O1)[C@]1(COC(=O)c4ccccc4)[C@H]3C[C@@]12O[C@@H]1O[C@H](CO)[C@@H](O)[C@H](O)[C@H]1O [paeoniflorin] | -0.01 | 0.45 | 0.1 | 0.8 | 0.46%
2 | O=C(Oc1ccccc1C(=O)O)c1ccccc1O [sasapyrine] | -6.73 | -8.94 | -2.49 | -6.28 | -11.8%
3 | Oc1ccc([C@@H]2Oc3ccc(O)cc3[C@@H]3CCC[C@@H]32)cc1 [erteberel] | -2.79 | 0.52 | -1.51 | -4.66 | 2.31%
4 | Cc1cnc(Nc2ccc(N3CCN(C)CC3)cc2)nc1Nc1cccc(S(=O)(=O)NC(C)(C)C)c1 | -0.35 | -0.73 | 0.51 | -7.25 | -21.1%
5 | CCOC(=O)C1=CCCC[C@H]1S(=O)(=O)Nc1ccc(F)cc1Cl [resatorvid] | 1.61 | 1.54 | 3.21 | 0.29 | -0.49%
6 | O=C(NCc1ccccc1)c1csc(Nc2ccncn2)n1 [thiazovivin] | -2.48 | 1.22 | -1.94 | -2 | -11.5%
7 | N#Cc1c(-c2ccccc2)cc(-c2cc(Br)ccc2O)[nH]c1=O | 0.98 | 2.69 | 3 | 2.87 | 3.55%
8 | O=C(NC(=O)c1c(F)cccc1F)Nc1cc(Cl)c(OC(F)(F)C(F)C(F)(F)F)cc1Cl (stereo not given) [lufenuron] | 1.67 | 2.18 | -1.16 | 2.95 | 1.2%
9 | C[C@@H]1C[C@H]2[C@@H]3CCC4=CC(=O)C=C[C@]4(C)[C@@]3(F)[C@@H](O)C[C@]2(C)[C@H]1C(=O)CO [desoximetasone] | -2.66 | 0.15 | -1.47 | 1.96 | 0.8%
10 | Cc1cc(C(N)=O)ccc1-n1c(CCC(=O)O)ccc1-c1ccc(-n2ccnc2)cc1 | -3.46 | 2.86 | 2.45 | -1.56 | -2.98%
11 | CC1Oc2cc(cnc2N)-c2c(nn(C)c2C#N)CN(C)C(=O)c2ccc(F)cc21 (stereo not given) | -0.41 | 1.22 | 0.495 | -2.23 | 0.255%
12 | O=C1[C@@H]2[C@H]3CC[C@H](C3)[C@@H]2C(=O)N1CCCCN1CCN(c2ncccn2)CC1 [tandospirone] | 2.41 | 0.1 | -0.17 | 1.06 | 0.15%
13 | CN(C)Cc1cccc(N=C(c2ccccc2)c2c(O)[nH]c3cc(C(=O)N(C)C)ccc23)c1 | 1.09 | 1.08 | 1.9 | -0.95 | -4.44%
14 | c1ccc(OCc2ccc(CCCN3CCOCC3)cc2)cc1 [fomocaine] | 0.24 | 1.88 | 1.23 | -0.27 | 3.83%
15 | O=C(O)Cn1c2c(c3cc(F)ccc31)CN(C(=O)c1cccc3ccccc13)CC2 [setipiprant] | -1.54 | -1.86 | -0.37 | -0.82 | -0.76%
16 | O=C(Cc1ccccc1)Nc1nc2ccc(Cl)cc2c2nc(-c3ccco3)nn12 | 3.65 | 4.32 | 3.84 | 2.42 | 4.22%
17 | CC(=O)Nc1ccc(C(=O)Nc2ccccc2N)cc1 [tacedinaline] | 1.04 | 1.48 | -0.39 | -3.01 | -1.74%
18 | CC[C@@H](c1cccc(O)c1)[C@@H](C)CN(C)C [Tapentadol (hydrochloride)] | 2 | 1.05 | 1.07 | 3.03 | -0.29%
19 | CN1CCc2cc3c(cc2[C@H]1[C@@H]1OC(=O)c2c1ccc1c2OCO1)OCO3 [bicuculline-(+)] | 0.45 | 1.6 | 0.39 | 0.32 | 0.5%
20 | CCCCC(=O)O[C@]1(C(=O)CO)[C@@H](C)C[C@H]2[C@@H]3CCC4=CC(=O)C=C[C@]4(C)[C@@]3(F)[C@@H](O)C[C@@]21C | -3 | -2.7 | -2.96 | -2.78 | -4.48%

Row | Compound | inhibition of SARS-CoV-2 cytopathic effect (1 nM) [%] | inhibition of SARS-CoV-2 cytopathic effect (8.33 nM) [%] | inhibition of SARS-CoV-2 cytopathic effect (100 nM) [%] | inhibition of SARS-CoV-2 cytopathic effect (833.33 nM) [%] | inhibition of SARS-CoV-2 cytopathic effect (10000 nM)
21 | O=C(CO)[C@@H](O)[C@@H](O)[C@H](O)CO [tagatose] | -1.77 | -0.71 | -0.15 | -0.41 | 0.74%
22 | COCC(=O)Nc1c(I)c(C(=O)NCC(O)CO)c(I)c(C(=O)N(C)CC(O)CO)c1I (stereo not given) [iopromide] | -2.42 | -1.91 | -0.01 | -0.15 | 0.66%
23 | NCCS [cysteamine] | 1.07 | 0.1 | 0.28 | -1.61 | -4.62%
24 | CN(C)CC(=O)Nc1ccc2[nH]c(=O)c3ccccc3c2c1 | 1.34 | 2.81 | 1.23 | 5.19 | 6.44%
25 | CCC(CC)(CC(=O)Nc1cccc(/C=C/c2nc(C3CCC3)cs2)c1)C(=O)O [cinalukast] | -1.61 | 0.18 | 0.24 | 0.4 | 1.8%
26 | CC(C)[C@@H](CS(=O)(=O)C(C)C)N1C(=O)[C@@](C)(CC(=O)O)C[C@H](c2cccc(Cl)c2)[C@H]1c1ccc(Cl)cc1 | 2.3 | 3.7 | 3.54 | 4.65 | 4.3%
27 | CO[C@H]1/C=C/O[C@@]2(C)Oc3c(C)c(O)c4c(O)c(cc(O)c4c3C2=O)NC(=O)/C(C)=C\C=C\[C@H](C)[C@H](O)[C@@H](C)[C@@H](O)[C@@H](C)[C@H](OC(C)=O)[C@@H]1C [rifamycin-sv] | 0.74 | 1.12 | 3.4 | 4.53 | 2.73%
28 | CC(C)(C)n1nc(-c2cccc3ccccc23)c2c(N)ncnc21 [1-naphthyl-PP1] | 0.05 | 1.77 | 1.73 | 1.24 | -4.31%
29 | CC1(C)CCC(C)(C)c2c1cc(C(=O)Nc1cc(F)c(C(=O)O)c(F)c1)c(O)c2Cl | -1.01 | -0.71 | 0.11 | 2.72 | 3.26%
30 | CCOC(=O)[C@@H](N)Cc1ccc(-c2cc(O[C@H](c3ccc(Cl)cc3-n3ccc(C)n3)C(F)(F)F)nc(N)n2)cc1 [telotristat-ethyl] | -0.32 | 2.88 | -1.08 | 4.77 | 2.26%
31 | Cc1ccc2c(Cl)cc(Cl)c(O)c2n1 [chlorquinaldol] | -1.39 | -0.32 | -1.09 | -1.86 | 0.43%
32 | COc1cc2ncnc(Nc3cccc(Br)c3)c2cc1OC | -2.89 | -3.44 | -2.56 | -11.5 | 36.3% (active)
33 | c1ccc([C@@H]2C[C@H]2NC2CCNCC2)cc1 | -2.71 | 1.14 | 0.53 | 1.44 | -2.6%
34 | NC(=O)CCCCn1ccc(/N=C(\N)NCC(F)(F)F)n1 | 0.43 | 2.16 | -1.98 | 0.05 | -0.82%
35 | Cn1c2cc([S+](C)[O-])sc2c2cnn(Cc3cccc(N)c3)c(=O)c21 (stereo not given) | -0.28 | -0.88 | 5.04 | 3.73 | 4.31%
36 | COc1ccc(-c2cc3nccn3c(Nc3ncccc3C(N)=O)n2)cc1OC | -3.34 | -0.9 | -4.75 | -2.69 | -6.9%
37 | CC(C)c1ccc(CC(=O)N2CCC[C@@H](c3cccc(OC(C)(C)C(=O)O)c3)C2)cc1 | 0.54 | 0.54 | -0.36 | 1.87 | -0.15%
38 | C[C@H]1CNCCCN1S(=O)(=O)c1cccc2cncc(F)c12 [ripasudil] | -0.82 | 0.41 | -1.45 | -1.5 | -5.58%
39 | CCCCc1nc(C)c(CC(=S)N(C)C)c(=O)n1Cc1ccc(-c2ccccc2-c2nnn[nH]2)cc1 [fimasartan] | 0.68 | -0.83 | -1.61 | 1.46 | -0.45%
